Inconclusive results are not listed. Entries that show only a call come without a potency. The source made the active and inactive calls. Unless noted, calls come from the whole dose curve.
Tests used:
[1] = qHTS for Inhibitors of the Functional Ribonucleoprotein Complex (vRNP) of Lassa (LASV) Arenavirus: LASV Primary Screen - GLuc reporter signal (AID 1347082; calls by dose curve; tested in HEK293 reporter line; note: nearly all actives have a fitted effect of over 60% in size)
[2] = target: Nucleoprotein (Lymphocytic choriomeningitis virus (strain Armstrong)) (UniProt P09992); experiment: qHTS for Inhibitors of the Functional Ribonucleoprotein Complex (vRNP) of Lymphocytic Choriomeningitis Arenaviruses (LCMV): LCMV Primary Screen - GLuc reporter signal (AID 1347086); note: nearly all actives have a fitted effect of over 70% in size; note: potency is the fitted concentration of half-maximal effect
Nucleoprotein (Lymphocytic choriomeningitis virus (strain Armstrong)), sequence (P09992 whole entry, looked up): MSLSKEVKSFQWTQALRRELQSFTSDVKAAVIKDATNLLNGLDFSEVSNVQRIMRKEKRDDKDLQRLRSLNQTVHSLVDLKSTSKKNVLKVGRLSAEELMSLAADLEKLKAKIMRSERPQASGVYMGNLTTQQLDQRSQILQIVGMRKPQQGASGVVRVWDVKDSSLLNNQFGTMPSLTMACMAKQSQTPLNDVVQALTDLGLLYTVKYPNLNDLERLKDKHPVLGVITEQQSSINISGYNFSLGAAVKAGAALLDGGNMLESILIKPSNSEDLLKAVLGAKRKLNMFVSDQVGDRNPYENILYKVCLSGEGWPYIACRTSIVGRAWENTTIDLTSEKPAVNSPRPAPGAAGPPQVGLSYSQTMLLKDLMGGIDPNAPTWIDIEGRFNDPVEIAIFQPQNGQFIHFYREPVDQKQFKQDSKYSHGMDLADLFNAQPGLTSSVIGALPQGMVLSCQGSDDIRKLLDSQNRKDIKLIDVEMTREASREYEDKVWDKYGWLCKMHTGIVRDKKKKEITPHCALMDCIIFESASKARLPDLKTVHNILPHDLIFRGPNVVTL

[3] = Primary qHTS to identify inhibitors of SARS-CoV-2 cell entry (AID 1645846); details: activity change, negative = inhibition: at 57.1 µM (top of the series) unless noted; note: nearly all actives have a fitted effect of over 45% in size; note: potency is the fitted concentration of half-maximal effect
Outline: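 HEK293-ACE2 (Expi293F, stable hACE2), 1500 cells/well, o/n 37C; cpd 23 nL pin, 1 h; MLV-PP w/ SARS-CoV-2-S (Wuhan-Hu-1, Δ19 C-term); 48 h 37C; Bright-Glo luminescence; normalized vs S-PP and bald PP.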

[4] = Inducers of the Endoplasmic Reticulum Stress Response (ERSR) in human glioma: Validation (AID 504836; active = well fitted curve in the direction sought with a large enough effect; an effect the other way counts as inactive or inconclusive)
Outline: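 Stably transfected U87-MG glioma cells carrying a GRP78-based luciferase sensor; 16 h compound incubation. Luminescence end-point read 10 min after Bright-Glo addition at room temperature.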

[5] = Cytotoxicity counterscreen for inhibitors of SARS-CoV-2 cell entry (AID 1645845); note: nearly all actives have a fitted effect of over 50% in size; note: potency is the fitted concentration of half-maximal effect
Outline: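 Counterscreen run in the same HEK293-ACE2 line as the pseudotyped-particle entry assay, without particles. Viability after 48 h at 37 C was read as ATP luminescence, scaled between cell-containing and cell-free wells.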

[6] = target: Voltage-gated inwardly rectifying potassium channel KCNH2 (Homo sapiens) (UniProt Q12809); experiment: qHTS Assay for Small Molecule Inhibitors of the Human hERG Channel Activity (AID 588834; active = well fitted curve in the direction sought with a large enough effect; an effect the other way counts as inactive or inconclusive;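 note: potency is the fitted concentration of half-maximal effect; lower thallium flux fluorescence means stronger hERG block; nearly all actives have a fitted effect of over 50% in size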)
Voltage-gated inwardly rectifying potassium channel KCNH2 (Homo sapiens), sequence (Q12809 whole entry, looked up): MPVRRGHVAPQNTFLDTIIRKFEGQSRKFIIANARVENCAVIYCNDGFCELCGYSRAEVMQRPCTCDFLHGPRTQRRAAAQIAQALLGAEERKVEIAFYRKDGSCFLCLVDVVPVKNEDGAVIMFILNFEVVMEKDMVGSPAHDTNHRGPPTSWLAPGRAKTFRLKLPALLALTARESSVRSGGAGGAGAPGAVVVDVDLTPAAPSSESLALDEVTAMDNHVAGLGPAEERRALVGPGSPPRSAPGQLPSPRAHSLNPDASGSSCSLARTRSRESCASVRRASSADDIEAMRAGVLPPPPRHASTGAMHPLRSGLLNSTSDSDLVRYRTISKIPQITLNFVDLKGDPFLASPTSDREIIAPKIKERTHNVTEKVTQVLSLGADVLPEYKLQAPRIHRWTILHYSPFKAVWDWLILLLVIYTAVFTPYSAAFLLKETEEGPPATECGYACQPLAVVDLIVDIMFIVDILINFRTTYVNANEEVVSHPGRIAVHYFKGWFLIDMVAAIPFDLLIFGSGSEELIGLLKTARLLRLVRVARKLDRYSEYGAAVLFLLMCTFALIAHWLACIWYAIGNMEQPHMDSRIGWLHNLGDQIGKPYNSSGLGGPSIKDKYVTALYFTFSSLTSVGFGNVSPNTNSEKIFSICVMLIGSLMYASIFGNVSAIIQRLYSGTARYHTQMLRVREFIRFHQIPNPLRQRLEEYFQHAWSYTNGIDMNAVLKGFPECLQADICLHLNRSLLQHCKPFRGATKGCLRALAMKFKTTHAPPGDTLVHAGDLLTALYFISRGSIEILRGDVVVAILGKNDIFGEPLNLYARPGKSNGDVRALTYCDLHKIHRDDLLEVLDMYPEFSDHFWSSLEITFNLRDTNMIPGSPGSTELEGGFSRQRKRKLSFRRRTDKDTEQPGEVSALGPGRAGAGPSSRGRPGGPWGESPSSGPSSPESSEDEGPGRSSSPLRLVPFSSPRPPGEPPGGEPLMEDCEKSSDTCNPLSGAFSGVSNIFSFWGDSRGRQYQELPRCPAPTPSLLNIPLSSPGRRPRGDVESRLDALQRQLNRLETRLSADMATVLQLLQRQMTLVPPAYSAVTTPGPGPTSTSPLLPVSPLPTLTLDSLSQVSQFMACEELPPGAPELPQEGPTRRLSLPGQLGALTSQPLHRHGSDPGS
Outline: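 Thallium-flux (FluxOR) read-out on FDSS: fluorescence read 10 s before and 2 min after stimulation buffer. hERG-BacMam-transduced U2OS cells, compound exposure about 10 min. AC50 by standard Hill equation.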

[7] = qHTS profiling of the MIPE4 collection as inhibitors of Plasmodium falciparum (3D7) proliferation (AID 743344; call rule not given here); details: P. falciparum 3D7 in erythrocytes, SYBR Green DNA fluorescence, 72 h; at 28.5 µM (top of the series) unless noted
Outline: (§1)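 Parasite DNA was quantified by SYBR Green I fluorescence (ex 485, em 535 nm) after overnight lysis in saponin/Triton buffer at room temperature. Cultures at 0.3% parasitemia and 2.5% hematocrit were first exposed to compound for 72 h at 37 C; signals were normalised to artemisinin (0.29 uM) and vehicle wells.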

[8] = qHTS profiling of the MIPE4 collection as inhibitors of Plasmodium falciparum (DD2) proliferation (Rep 2) (AID 743346; call rule not given here); details: P. falciparum Dd2 in erythrocytes, SYBR Green DNA, 72 h; at 28.5 µM (top of the series) unless noted
Outline: as §1

[9] = Confirmatory qHTS to identify inhibitors of SARS-CoV-2 cell entry (AID 1645844); note: potency is the fitted concentration of half-maximal effect; nearly all actives have a fitted effect of over 45% in size
Outline: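 HEK293-ACE2, overnight seeding; cpd 1 h, 37C/5% CO2; + SARS-CoV-2-S MLV PP (Wuhan-Hu-1, ΔC19); 48 h; Bright-Glo luminescence. Data normalised to S PP and bald PP wells.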

[10] = target: Rap guanine nucleotide exchange factor 3 (Homo sapiens) (UniProt O95398); experiment: Confirmatory qHTS for agonist of cAMP-regulated guanine nucleotide exchange factor 3 (EPAC1) (AID 1645881; active = well fitted curve in the direction sought with a large enough effect; an effect the other way counts as inactive or inconclusive;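 note: EPAC1 catalysed release of BODIPY-GDP from Rap1B seen as fluorescence loss; nearly all actives have a fitted effect of over 75% in size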)
Rap guanine nucleotide exchange factor 3 (Homo sapiens), sequence (O95398 whole entry, looked up): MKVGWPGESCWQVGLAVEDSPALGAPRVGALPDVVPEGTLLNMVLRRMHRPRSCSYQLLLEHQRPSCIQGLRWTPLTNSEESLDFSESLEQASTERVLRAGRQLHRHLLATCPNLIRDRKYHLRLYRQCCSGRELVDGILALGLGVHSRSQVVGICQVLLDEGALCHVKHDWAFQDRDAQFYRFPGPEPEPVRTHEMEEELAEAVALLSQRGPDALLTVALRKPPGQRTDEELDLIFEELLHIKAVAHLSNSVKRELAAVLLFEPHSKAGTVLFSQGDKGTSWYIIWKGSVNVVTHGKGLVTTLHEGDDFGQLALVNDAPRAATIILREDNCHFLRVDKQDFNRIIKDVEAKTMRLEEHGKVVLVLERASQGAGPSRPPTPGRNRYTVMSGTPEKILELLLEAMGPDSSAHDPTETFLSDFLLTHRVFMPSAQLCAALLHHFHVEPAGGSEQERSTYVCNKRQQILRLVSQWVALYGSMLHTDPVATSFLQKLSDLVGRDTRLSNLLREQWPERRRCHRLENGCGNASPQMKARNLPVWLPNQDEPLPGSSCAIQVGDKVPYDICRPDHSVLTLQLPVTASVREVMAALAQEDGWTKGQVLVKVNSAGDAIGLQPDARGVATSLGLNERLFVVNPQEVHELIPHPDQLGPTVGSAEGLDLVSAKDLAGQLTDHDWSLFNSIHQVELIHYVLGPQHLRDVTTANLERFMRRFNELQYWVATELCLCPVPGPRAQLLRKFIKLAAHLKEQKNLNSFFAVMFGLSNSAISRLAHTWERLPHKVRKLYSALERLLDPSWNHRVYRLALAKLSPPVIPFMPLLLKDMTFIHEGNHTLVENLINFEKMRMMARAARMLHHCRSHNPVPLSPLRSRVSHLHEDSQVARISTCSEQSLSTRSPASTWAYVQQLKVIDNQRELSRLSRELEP

[11] = target: Rap guanine nucleotide exchange factor 4 (Homo sapiens) (UniProt Q8WZA2); experiment: Confirmatory qHTS for agonist of cAMP-regulated guanine nucleotide exchange factor 4 (EPAC2) (AID 1645884; active = well fitted curve in the direction sought with a large enough effect; an effect the other way counts as inactive or inconclusive;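 note: nucleotide exchange releases bodipy-GDP from Rap1 and this lowers its fluorescence; nearly all actives have a fitted effect of over 65% in size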)
Rap guanine nucleotide exchange factor 4 (Homo sapiens), sequence (Q8WZA2 whole entry, looked up): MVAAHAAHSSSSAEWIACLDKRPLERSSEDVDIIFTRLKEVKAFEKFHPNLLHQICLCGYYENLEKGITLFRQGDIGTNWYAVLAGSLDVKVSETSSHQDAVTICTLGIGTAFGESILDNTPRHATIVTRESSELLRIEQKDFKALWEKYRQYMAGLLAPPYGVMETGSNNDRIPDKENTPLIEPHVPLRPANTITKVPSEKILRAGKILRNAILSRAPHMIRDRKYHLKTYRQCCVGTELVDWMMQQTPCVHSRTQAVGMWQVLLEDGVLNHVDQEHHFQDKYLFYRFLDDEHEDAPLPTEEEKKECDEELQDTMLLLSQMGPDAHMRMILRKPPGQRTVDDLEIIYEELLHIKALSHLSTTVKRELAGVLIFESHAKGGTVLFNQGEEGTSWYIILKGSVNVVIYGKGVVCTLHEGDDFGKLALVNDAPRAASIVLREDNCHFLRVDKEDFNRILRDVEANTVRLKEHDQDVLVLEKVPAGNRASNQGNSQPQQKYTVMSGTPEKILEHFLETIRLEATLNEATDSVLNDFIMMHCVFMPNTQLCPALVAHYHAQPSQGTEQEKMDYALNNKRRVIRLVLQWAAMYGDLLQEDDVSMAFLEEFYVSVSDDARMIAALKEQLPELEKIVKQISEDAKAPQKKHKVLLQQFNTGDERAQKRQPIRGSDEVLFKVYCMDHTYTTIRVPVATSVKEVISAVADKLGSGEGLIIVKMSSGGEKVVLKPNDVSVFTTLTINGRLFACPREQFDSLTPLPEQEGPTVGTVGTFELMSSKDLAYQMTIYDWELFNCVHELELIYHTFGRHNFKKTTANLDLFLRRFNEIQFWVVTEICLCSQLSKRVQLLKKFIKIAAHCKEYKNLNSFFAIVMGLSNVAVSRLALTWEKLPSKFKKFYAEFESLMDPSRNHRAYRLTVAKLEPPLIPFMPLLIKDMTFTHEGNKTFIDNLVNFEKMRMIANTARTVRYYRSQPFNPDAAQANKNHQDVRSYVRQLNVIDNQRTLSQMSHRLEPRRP

[12] = target: Rap guanine nucleotide exchange factor 4 (Homo sapiens) (UniProt Q8WZA2); experiment: Confirmatory qHTS for antagonist of cAMP-regulated guanine nucleotide exchange factor 4 (EPAC2) (AID 1645885; active = well fitted curve in the direction sought with a large enough effect; an effect the other way counts as inactive or inconclusive; note: nearly all actives have a fitted effect of over 25% in size)
[13] = target: Rap guanine nucleotide exchange factor 3 (Homo sapiens) (UniProt O95398); experiment: Counterscreen qHTS for antagonist of cAMP-regulated guanine nucleotide exchange factor 3 (EPAC1) (AID 1645888; active = well fitted curve in the direction sought with a large enough effect; an effect the other way counts as inactive or inconclusive;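 note: fluorescence loss as bound BODIPY-GDP is released from Rap1B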)
Outline: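 Rap1B–BODIPY-GDP (250 nM) with 50 uM GDP; compounds pin-transferred to 9.74 nM–152 uM final (activator) or from 7.32 nM upwards (inhibitor). Fluorescence Ex/Em 480/540 nm read at 5 and 30 min, then after adding cAMP or buffer, at room temperature.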

[14] = qHTS for Inhibitors of the Functional Ribonucleoprotein Complex (vRNP) of Lassa (LASV) Arenavirus: Viability assay - alamar blue signal for LASV Primary Screen (AID 1347083; calls by dose curve; tested in HEK293 reporter line; note: nearly all actives have a fitted effect of over 80% in size; note: potency is the fitted concentration of half-maximal effect)
[15] = qHTS for Inhibitors of the Functional Ribonucleoprotein Complex (vRNP) of Lymphocytic Choriomeningitis Arenaviruses (LCMV): Viability assay - alamar blue signal for LCMV Primary Screen (AID 1347085; calls by dose curve; tested in HEK293 reporter line; note: nearly all actives have a fitted effect of over 80% in size; note: potency is the fitted concentration of half-maximal effect)

With `C[C@@H](N)c1ccc(C(=O)Nc2ccnc3[nH]ccc23)cc1` the Potency [1] was “inactive”, the Potency [2] was “inactive” and the activity change, negative = inhibition [3] was -95.9%.
In the case of `Nc1ncnc2n[nH]c(Nc3ccc(F)cc3)c12`, the outcome [4] is reported as “inactive”, the Potency [1] is reported as “inactive” and the Potency [2] is reported as “inactive”.
In the case of `CN1CCc2c(n(Cc3ccc(C(=O)NO)cc3)c3ccccc23)C1`, the Potency [1] is reported as “inactive”, the Potency [2] is reported as “inactive” and the Potency [5] is reported as 31.6 µM (active).
With `NC(=NCCCCCCN=C(N)N=C(N)Nc1ccc(Cl)cc1)N=C(N)Nc1ccc(Cl)cc1` the Potency [1] was “inactive”, the Potency [2] was “inactive” and the Potency [3] was 17.8 µM (active).
For `Cc1ccc(/C=N/NC(=O)c2ccccc2Oc2ccccc2)o1`, the Potency [1] was “inactive”, the Potency [2] was “inactive” and the Potency [5] was “inactive”. For the same compound, the Potency [3] was “inactive”.
For `O=C(NOCC(O)CO)c1cc(Br)c(F)c(F)c1Nc1ccc(I)cc1F` (configuration not stated), the Potency [1] was “inactive”, the Potency [2] was “inactive” and the Potency [5] was “inactive”. For the same compound, the activity change, negative = inhibition [3] was -16.5%.
With `C[C@H]1C/C=C/[C@@H]2[C@@H]3O[C@]3(C)[C@@H](C)[C@H]3[C@H](Cc4ccccc4)NC(=O)[C@]32OC(=O)O/C=C/[C@](C)(O)C1=O` the Potency [1] was “inactive” and the Potency [2] was “inactive”.
For `O[Si](CCCN1CCCCC1)(c1ccc(F)cc1)C1CCCCC1` (configuration not stated), the Potency [6] was 14.1 µM (active).
For `COc1ccc2c3c1OC1C[C@@H](O)C=C[C@@]31CCN(C)C2` (some centres not stated), the parasite growth, % of DMSO control [7] was 89.5% and the parasite growth, % of control (lower = inhibition) [8] was 65.2%.
In the case of `O=C(NC1CC1)c1cccc(-c2ccc3c(NC(=O)C4CC4)n[nH]c3c2)c1`, the Potency [9] is reported as 17.1 µM (active).
With `CN1c2ccccc2C(=O)N2CCc3c([nH]c4ccccc34)C21` (configuration not stated) the Potency [9] was 6.81 µM (active).
With `COc1cc2c(cc1OC)-c1c(OC)c(OC)cc3c1C(C2)N(C)CC3` (configuration not stated) the outcome [10] was “inactive”, the outcome [11] was “inactive” and the Potency [12] was “inactive”. For the same compound, the outcome [13] was “inactive”.
For `CC(Cc1ccccc1)(NC(=O)CN)c1ccccc1` (configuration not stated), the Potency [14] was “inactive” and the Potency [15] was “inactive”.
In the case of `CO[C@@H]1[C@@H](O)[C@H](O)[C@@H](n2c3c(Cl)cccc3c3c4c(c5c6cccc(Cl)c6[nH]c5c32)C(=O)NC4=O)O[C@@H]1CO`, the Potency [14] is reported as 1.93 µM (active), the Potency [15] is reported as 2.43 µM (active) and the Potency [2] is reported as 3.06 µM (active).
In the case of `C=C1C(=O)O[C@@H]2C[C@@H](C)[C@@H]3C=CC(=O)[C@@]3(C)[C@@H](OC(C)=O)[C@H]12`, the Potency [14] is reported as 4.47 µM (active) and the Potency [15] is reported as 4.47 µM (active).
In the case of `O=C(OCCOCCO)c1ccccc1Nc1cccc(C(F)(F)F)c1`, the Potency [14] is reported as “inactive” and the Potency [15] is reported as “inactive”.
For `Cc1ncc(-c2ccnc(Nc3ccc(S(C)(=O)=O)cc3)n2)n1C(C)C`, the Potency [14] was 6.85 µM (active) and the Potency [15] was 13.7 µM (active).
For `CC(=O)OC1C(O)C(C)OC(OC2C(OC(=O)C3CCC4C(C3)OC3(CC(OC(=O)/C=C/c5ccccc5)C(C)CO3)C43CO3)OC(C)C(O)C2OC(C)=O)C1O` (configuration not stated), the Potency [14] was 0.178 µM (active).
In the case of `C=C1CCC2[C@](C)(CO)[C@H](O)CC[C@@]2(C)[C@@H]1/C=C/C1=CCOC1=O` (some centres not stated), the Potency [14] is reported as “inactive” and the Potency [15] is reported as “inactive”.
In the case of `COc1cc(C)ccc1O`, the Potency [14] is reported as “inactive” and the Potency [15] is reported as “inactive”.
With `O=c1[nH]c(=O)n([C@H]2C[C@@H](O)[C@@H](CO)O2)cc1F` the Potency [14] was 5.44 µM (active) and the Potency [15] was 7.69 µM (active).
For `C=Cc1ncc(OC)c2c1[nH]c1ccccc12`, the Potency [14] was “inactive” and the Potency [15] was “inactive”.
In the case of `CC(=O)OC1CC2(O)C3CCC4CC(O)CCC4(C)C3CCC2(C)C1C1=CC(=O)OC1` (configuration not stated), the Potency [14] is reported as 0.282 µM (active) and the Potency [15] is reported as 0.316 µM (active).
With `C/C=C/c1ccc(OC(C)[C@@H](O)c2ccc(O)c(OC)c2)c(OC)c1` (some centres not stated) the Potency [14] was “inactive” and the Potency [15] was “inactive”.
For `C#C[C@]1(O)CC[C@H]2[C@H]3CCc4cc(OC)ccc4[C@H]3CC[C@@]21C`, the Potency [14] was 13.7 µM (active), the Potency [15] was 24.3 µM (active) and the Potency [2] was 27.3 µM (active).
With `CC(=O)OCC(=O)[C@@]12N=C(C)O[C@H]1C[C@H]1[C@@H]3CCC4=CC(=O)C=C[C@]4(C)[C@@H]3[C@@H](O)C[C@@]12C` the Potency [14] was “inactive” and the Potency [15] was “inactive”.
In the case of `C=CC(=O)Nc1cccc(Oc2nc(Nc3ccc(N4CCN(C)CC4)cc3)ncc2Cl)c1`, the Potency [14] is reported as 2.73 µM (active), the Potency [15] is reported as 1.72 µM (active) and the Potency [2] is reported as “inactive”.
For `CCCCCN=C(N)NN=Cc1c[nH]c2ccc(OC)cc12`, the Potency [14] was 6.11 µM (active) and the Potency [15] was 10.9 µM (active).
For `C[C@@H](Oc1ccc2[nH]nc(C=Cc3cnn(CCO)c3)c2c1)c1c(Cl)cncc1Cl`, the Potency [14] was 24.3 µM (active) and the Potency [15] was 27.3 µM (active).
For `C[C@H]1[C@H](O)O[C@@H]2O[C@@]3(C)CC[C@@H]4[C@H](C)CC[C@@H]1[C@@]24OO3`, the Potency [14] was 10 µM (active) and the Potency [15] was 15.8 µM (active).
In the case of `CCN(CC)CCNC(=O)COc1ccc(Cl)cc1`, the Potency [14] is reported as “inactive” and the Potency [15] is reported as “inactive”.
For `CCC1=C[C@@H]2CN(C1)Cc1c([nH]c3ccccc13)[C@@](C(=O)OC)(c1cc3c(cc1OC)N(C)[C@@H]1[C@@](O)(C(=O)OC)[C@H](OC(C)=O)[C@]4(CC)C=CCN5CC[C@]31[C@@H]54)C2`, the Potency [14] was 0.306 µM (active) and the Potency [15] was 0.217 µM (active).
For `CC(C=CC(=O)NO)=C[C@@H](C)C(=O)c1ccc(N(C)C)cc1`, the Potency [14] was 15.3 µM (active).
In the case of `Clc1ccc(C2(c3ccc(-c4cn[nH]c4)cc3)CCNCC2)cc1`, the Potency [14] is reported as 5.44 µM (active) and the Potency [15] is reported as 5.44 µM (active).
For `CC(=O)OCC(=O)[C@@]12OC(C)(C)O[C@H]1C[C@H]1[C@@H]3C[C@H](F)C4=CC(=O)C=C[C@]4(C)[C@@]3(F)[C@@H](O)C[C@@]12C`, the Potency [14] was “inactive” and the Potency [15] was “inactive”.
With `CC(=O)ON=C1C(c2c(O)[nH]c3cc(Br)ccc23)=Nc2ccccc21` the Potency [14] was 1.93 µM (active), the Potency [15] was “inactive” and the Potency [2] was “inactive”.
In the case of `Cc1cnc(Nc2ccc(N3CCN(C)CC3)cc2)nc1Nc1cccc(S(=O)(=O)NC(C)(C)C)c1`, the Potency [14] is reported as 3.85 µM (active), the Potency [15] is reported as 30.6 µM (active) and the Potency [2] is reported as 30.6 µM (active).
In the case of `O=C1NC2C(=CC(O)C(O)C2O)c2cc3c(cc21)OCO3` (configuration not stated), the Potency [14] is reported as 0.199 µM (active) and the Potency [15] is reported as 0.282 µM (active).
For `O=C(O)CO`, the Potency [14] was “inactive” and the Potency [15] was “inactive”.
With `CCCCC1CCC(=O)O1` (configuration not stated) the Potency [14] was “inactive” and the Potency [15] was “inactive”.
With `C=CC1CN2CCC1CC2c1[nH]c2ccccc2c1CCO` (configuration not stated) the Potency [14] was “inactive”, the Potency [15] was “inactive” and the Potency [2] was “inactive”.
With `CNC1CCC(N(Cc2cccc(-c3ccncc3)c2)C(=O)c2sc3c(F)ccc(F)c3c2Cl)CC1` (configuration not stated) the Potency [14] was 7.69 µM (active) and the Potency [15] was 5.44 µM (active).
In the case of `CN[C@@H]1C[C@H]2O[C@@](C)([C@H]1OC)n1c3ccccc3c3c4c(c5c6ccccc6n2c5c31)C(=O)N[C@H]4O`, the Potency [14] is reported as 0.355 µM (active) and the Potency [15] is reported as 2.73 µM (active).

From PubChem BioAssay (NCATS)
